From PubChem BioAssay (EPA / NIEHS)
Results filed as inconclusive are left out. Calls of active or inactive are those of the source. The calls were made as follows: active = hit-call score of the fitted dose curve at least 0.9, where 1 is the maximum; inconclusive = response in the unintended direction; inactive = score below 0.9.

The compounds below were run against AR (gene 367) (UniProt P10275) (assay: ACEA_AR_agonist_80hr: ACEA Biosciences xCELLigence Real-Time Cell Analysis on Androgen Receptor Agonism for Proliferation (AID 2283783);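 also: hits increase impedance growth signal above DMSO baseline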).
Sequence of AR (gene 367) (P10275 whole entry, looked up): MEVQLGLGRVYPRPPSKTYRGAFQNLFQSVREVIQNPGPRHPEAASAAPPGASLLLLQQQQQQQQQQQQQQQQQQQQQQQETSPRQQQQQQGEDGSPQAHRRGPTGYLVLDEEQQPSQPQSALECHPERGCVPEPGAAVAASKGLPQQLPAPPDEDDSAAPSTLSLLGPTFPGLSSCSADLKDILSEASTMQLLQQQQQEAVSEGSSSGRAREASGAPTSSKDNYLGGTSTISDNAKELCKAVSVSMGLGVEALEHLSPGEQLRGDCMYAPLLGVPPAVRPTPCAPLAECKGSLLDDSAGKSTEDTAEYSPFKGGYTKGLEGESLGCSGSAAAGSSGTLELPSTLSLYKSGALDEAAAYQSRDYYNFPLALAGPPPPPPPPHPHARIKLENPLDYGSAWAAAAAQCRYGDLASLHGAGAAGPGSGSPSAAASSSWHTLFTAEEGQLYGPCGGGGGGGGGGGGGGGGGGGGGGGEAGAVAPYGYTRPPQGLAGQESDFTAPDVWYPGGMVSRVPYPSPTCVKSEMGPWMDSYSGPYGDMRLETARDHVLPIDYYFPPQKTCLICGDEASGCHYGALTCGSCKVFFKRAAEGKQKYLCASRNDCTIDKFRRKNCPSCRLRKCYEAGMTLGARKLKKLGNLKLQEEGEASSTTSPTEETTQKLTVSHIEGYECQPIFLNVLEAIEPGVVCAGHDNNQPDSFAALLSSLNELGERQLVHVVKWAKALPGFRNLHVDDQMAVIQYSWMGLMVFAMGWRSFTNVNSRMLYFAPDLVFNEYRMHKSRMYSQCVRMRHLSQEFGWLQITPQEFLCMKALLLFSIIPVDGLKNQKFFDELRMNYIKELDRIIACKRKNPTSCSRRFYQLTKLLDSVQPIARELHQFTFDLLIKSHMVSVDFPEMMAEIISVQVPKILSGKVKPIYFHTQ
Procedure, shortened: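 22Rv1 human prostate cancer cells were seeded after preconditioning in assay medium and monitored overnight, then dosed in an eight-point 1:4 dilution series from 100 uM (≤0.5% DMSO). Impedance-based growth was read at 80 h, gain-of-signal versus DMSO.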
For `O=[N+]([O-])c1c(Cl)c(Cl)c(Cl)c(Cl)c1Cl`, the outcome was “inactive”. `C[C@H]1[C@H](c2ccc(Cl)cc2)SC(=O)N1C(=O)NC1CCCCC1` was tested, and the outcome was “inactive”. For `C#CCN1C(=O)COc2cc(F)c(N3C(=O)C4=C(CCCC4)C3=O)cc21`, the outcome was “inactive”.
